This is part of a sample that, as a whole, favours compounds with a hit. Of some 83,000 tested, about 20% had one in any assay.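 Cell lines were cultured in 96-well plates, exposed to a single compound concentration, and assessed for percent growth 48 hours later.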 Activity calls are given as the source filed them. Rule for the calls: active = growth percent below 10; inactive = the rest.
The compounds below were run on MDA-MB-468 breast (assay: NCI-60 one-dose screen, 48 h (100 = growth as untreated, 0 = no growth, -100 = all killed)). Settings: 10 µM unless noted.

SMILES | growth
c1cc(N2CCCC2)c2nc(-c3[nH]ncc3Nc3ncnc4[nH]ccc34)[nH]c2c1 | -76.2% (active)
c1ccc(-c2cn3nc(-c4c[nH]c5ccccc45)sc3n2)cc1 | 77.9% (inactive)
Cc1cc(O)c(C2=NN(c3ccc(S(N)(=O)=O)cc3)C(c3ccc(N(C)C)cc3)C2)c(C)c1Cl (stereo not given) | 91.1% (inactive)
O=C(c1ccccc1)C(Nc1ccccc1)c1ccccc1 (stereo not given) | 88.7% (inactive)
CCCC(=O)NC(c1cccnc1)c1ccc2c(C)ccnc2c1O (stereo not given) | -2% (active)
CNC(=S)N/N=C/CSC/C=N/NC(=S)NC | 66.8% (inactive)
O=C(Nc1ccc(Nc2ccncc2)cc1)c1ccc(C(=O)Nc2ccc(Nc3ccncc3)cc2)cc1 | 2.69% (active)
Cc1ccc2c(-c3nnc(N)s3)cc(=O)oc2c1C | 95.6% (inactive)
O=C(O)/C=C/C(=O)NCc1ccccc1 | 101% (inactive)
Oc1ccc(N=Cc2ccccc2)cc1 | 53.9% (inactive)
S=c1sc2c(Cl)nc(-c3cccnc3)nc2n1-c1ccccc1 | -34.2% (active)
N#C/C(=N\Nc1ccc(Cl)cc1)C(=O)C1CC1 | 27.1% (inactive)
O=C(Nc1cccc2[nH]c(C(F)(F)F)nc12)c1ccc(F)cc1 | 65.6% (inactive)
Cn1cc(-c2noc(-c3cn(C)c4ncccc34)n2)c2cc(Cl)ccc21 | 91.3% (inactive)
Cc1scc2c1N(C(=O)CN1CCN(C)CC1)c1ccccc1NC2=O | 101% (inactive)
Cn1c(N2N=C(c3ccc(Cl)cc3)CC2c2ccccc2)nc(-c2ccccc2)c(C#N)c1=O (stereo not given) | 74% (inactive)
CS(=O)(=O)Nc1cc(-c2cc3ncc(C#N)c(Nc4ccc(Oc5ccccc5)c(Cl)c4)c3s2)cnc1Cl | 43.3% (inactive)
CC12CC(C#N)CCC1O2 (stereo not given) | 111% (inactive)
CSc1nccc(-c2c(-c3ccc(F)c(OCc4ccc(F)cc4)c3)nc3sccn23)n1 | 23.3% (inactive)
Cn1c(COC(=O)NCCN2CCOCC2)nc2c(N3CCOCC3)nc(-c3ccccc3)nc21 | -69.1% (active)

SMILES | growth
CCOc1nc(-c2ccccc2)cc2c(O)c(C(=O)N/N=C/c3ccc(N(C)C)cc3)[nH]c(=O)c12 | 158% (inactive)
O=C(Nc1ccc([N+](=O)[O-])cc1)c1cc2ccccc2cc1O | -8.75% (active)
N#C/C(=C\c1ccc(-c2ccc(F)cc2)o1)C(=O)Nc1ncc(Cc2ccc(Cl)cc2Cl)s1 | -54.9% (active)
O=C(NNc1nc2cc(F)c(F)cc2n2cccc12)c1cccnn1 | -11.1% (active)
Cc1ccc(C(=O)c2ccc(CC(=O)NN3C(=O)c4ccccc4C3=O)n2C)cc1 | 93% (inactive)
CN1C(=O)N(C)C2Nn3c(s/c(=C\c4ccccn4)c3=O)=NC21 (stereo not given) | 95.6% (inactive)
N=C(N)c1ccc(-c2ccc(-c3cc(F)cc(F)c3)o2)nc1 | 85.3% (inactive)
O=C(CCCCCCc1nc2ccc(Br)cc2[nH]1)NO | -1.04% (active)
Cc1ccc(-c2c(Br)c(OC(=O)CO[C@@H]3C[C@H](C)CC[C@H]3C(C)C)c(-c3ccc(C)cc3C)c(Br)c2OC(=O)CO[C@H]2C[C@@H](C)CC[C@@H]2C(C)C)c(C)c1 | 34.5% (inactive)
Nc1c(C(=O)c2ccc(Cl)cc2)sc(Nc2ccccc2)c1-c1nc2ccccc2s1 | 14.7% (inactive)
O=c1c2cccc3c(Nc4ccc(Br)cn4)ccc(c32)c2nc3ccccc3n12 | -64.7% (active)
CCNC(=O)Oc1ccc(/C(=C(\C)c2ccc(Cl)cc2)c2ccc(OCCN3CCCCC3)cc2)cc1 | 56.5% (inactive)
CCCOCC(O)CNCCN (stereo not given) | 106% (inactive)
NS(=O)(=O)c1ccc(Nc2nc(SCC(=O)c3ccc(Cl)cc3)nc3c2CCCC3)cc1 | 57.9% (inactive)
C=C(C[n+]1ccccc1)[C@@H]1CC[C@]2(C(=O)OC)CC[C@]3(C)[C@H](CC[C@@H]4[C@@]5(C)CCC(=O)C(C)(C)[C@@H]5CC[C@]43C)[C@@H]12 | 7.22% (active)
Cc1[nH]cnc1/C=C1\SC(N2CCCCC2)=NC1=O | 101% (inactive)
N#Cc1ccc(-n2cnc(NC(=O)[C@H]3CCN(C#N)C3)c2)cc1 | -38.1% (active)
O=C1/C(=C/c2ccc([N+](=O)[O-])s2)Oc2ccc(Br)cc21 | -40.2% (active)
O=c1c2cnn(-c3ccccc3)c2n2c(CN3CCOCC3)nnc2n1-c1ccccc1 | 116% (inactive)
CN(C)c1nc(-c2ccco2)n2nc(-c3ccc(Cl)cc3)cc2n1 | 78.3% (inactive)

From PubChem BioAssay (NCI)
